From PubChem BioAssay (NCI)
The panel holds about 83,000 compounds, 20% with a hit somewhere; the sample as a whole holds those more often.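 Single-concentration screen, 48 h exposure, 96-well plates. Endpoint: percent growth. Below 10 = active.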 A number with no mark means an inactive call. Active and inactive are the calls of the source.

Assays:
Test in all cases: NCI-60 one-dose screen, 48 h (100 = growth as untreated, 0 = no growth, -100 = all killed)
Conditions in all cases: 10 µM unless noted
NCI-H23 lung = test system: NCI-H23 lung
NCI-H226 lung = test system: NCI-H226 lung
NCI-H322M lung = test system: NCI-H322M lung
HOP-62 NSCLC = test system: HOP-62 NSCLC
NCI-H460 lung = test system: NCI-H460 lung
HOP-92 NSCLC = test system: HOP-92 NSCLC
NCI-H522 lung = test system: NCI-H522 lung
A549/ATCC NSCLC = test system: A549/ATCC NSCLC
786-0 renal = test system: 786-0 renal
COLO 205 colon = test system: COLO 205 colon
DU-145 prostate = test system: DU-145 prostate
K-562 leukemia = test system: K-562 leukemia
MALME-3M melanoma = test system: MALME-3M melanoma
MDA-MB-231 breast = test system: MDA-MB-231 breast
RXF 393 renal = test system: RXF 393 renal
SF-268 CNS = test system: SF-268 CNS
SF-295 CNS = test system: SF-295 CNS
SF-539 CNS = test system: SF-539 CNS
UACC-257 melanoma = test system: UACC-257 melanoma
M14 melanoma = test system: M14 melanoma

Compound | growth (NCI-H23 lung) | growth (NCI-H226 lung) | growth (NCI-H322M lung) | growth (HOP-62 NSCLC) | growth (NCI-H460 lung) | growth (HOP-92 NSCLC) | growth (NCI-H522 lung) | growth (A549/ATCC NSCLC) | growth (786-0 renal) | growth (COLO 205 colon) | growth (DU-145 prostate) | growth (K-562 leukemia) | growth (MALME-3M melanoma) | growth (MDA-MB-231 breast) | growth (RXF 393 renal) | growth (SF-268 CNS) | growth (SF-295 CNS) | growth (SF-539 CNS) | growth (UACC-257 melanoma) | growth (M14 melanoma)
Cn1cc(-c2nnc(-c3cn(C)c4ncccc34)s2)c2ccccc21 | 84.6% | 96% | 92.7% | 65.8% | 75.1% | 30.2% | 32.1% | 57.6% | 78.4% | 64.1% | 73.6% | 27.8% | 29.1% | 40.2% | 78.4% | 72.1% | 47.7% | 45.8% | 96.1% | 92.8%
O=S(=O)(NCCCNc1nccc(-c2c(-c3cccc(F)c3)nc3occn23)n1)c1cccc2ccccc12 | 63.9% | 36.3% | 64.6% | 74.4% | 18.7% | 63.9% | 51.1% | 33.5% | 46.5% | -18.1% (active) | 41.4% | 4.01% (active) | 31.1% | -0.0227% (active) | 47.9% | 36.6% | 52.8% | 61.8% | 58.3% | 31.8%
c1coc2occoc=2o1 | 104% | 97.2% | 110% | 94.7% | 113% | 85.8% | 91.7% | 97% | 102% | 122% | 111% | 99.1% | 103% | 108% | 117% | 105% | 99.1% | 95.2% | 106% | 101%
CC1(C)[C@@H](NOCCCN)CC[C@]2(C)[C@H]3C(=O)C=C4[C@@H]5C[C@](C)(C(=O)O)CC[C@]5(C)CC[C@@]4(C)[C@]3(C)CC[C@@H]12 | -39.4% [100 µM] (active) | -44.8% [100 µM] (active) | -94.4% [100 µM] (active) | -84.4% [100 µM] (active) | -67.2% [100 µM] (active) | -71.8% [100 µM] (active) | -57.7% [100 µM] (active) | -27.4% [100 µM] (active) | -78.6% [100 µM] (active) | -68.2% [100 µM] (active) | -49.8% [100 µM] (active) | -8.83% [100 µM] (active) | -100% [100 µM] (active) | -88.4% [100 µM] (active) | -54.3% [100 µM] (active) | -51.8% [100 µM] (active) | -56.3% [100 µM] (active) | -93.5% [100 µM] (active) | -44.5% [100 µM] (active) | -20.3% [100 µM] (active)
O=S(=O)(NCCNc1nccc(-c2c(-c3cccc(F)c3)nc3occn23)n1)c1ccc(C(F)(F)F)cc1 | 98.5% | 84.2% | 89.3% | 85.1% | 98.9% | 77.5% | 74.4% | 70% | 78.7% | 96% | 87.9% | 69.8% | 86.2% | 86.9% | 67.9% | 70.4% | 110% | 109% | 104% | 95.4%
CCOC(=O)C(c1ccccc1)N1C(=O)c2ccccc2C1=O (stereo not given) | 87.2% | 106% | 96.2% | 95.8% | 100% | 82% | 96.8% | 97.6% | 102% | 98.5% | 107% | 114% | 94.9% | 103% | 105% | 99.7% | 100% | 97.9% | 91.9% | 96.7%
NC(=S)Cc1ccccc1 | 102% | 96.8% | 98.3% | 98.1% | 106% | 108% | 92% | 99.7% | 99.6% | 108% | 104% | 97.1% | 92.7% | 101% | 116% | 99.8% | 91.9% | 95.5% | 103% | 98.6%
O=c1[nH]c(CN2CCN(c3cccc(Cl)c3)CC2)nc2cc(Cl)ccc12 | 84.9% | 87.6% | 113% | 89.7% | 104% | 105% | 66.6% | 88.9% | 90% | 106% | 101% | 97.9% | 108% | 104% | 90.3% | 99.3% | 100% | 94.2% | 59.9% | 89.1%
